# According to PubChem BioAssay (NCATS):
# Values joined by “and” are separate entries in the source; they are usually repeats but may differ in a detail not shown here. Equal entries are not always repeated. Records with an inconclusive call do not appear. Active and inactive are the calls of the source. Calls come from the whole dose curve; as a rule, active = well fitted curve in the direction sought with a large enough effect; inconclusive = small, poorly fitted or top-dose-only effect, or another doubt; inactive = no such curve, though single readings can be large; an effect the other way counts as inactive or inconclusive.
# How the values were obtained:
# [1] = qHTS assay for measurement of the activity of small molecule inhibitors on Zika virus induced Caspase-3 activity in human astrocytoma cells (AID 1224859)
# Summary of the method: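 Human SNB-19 astrocytoma cells in RPMI 1640 with 10% FBS receive compound one hour ahead of Zika virus at 2 FFU/cell. After 6 h infection, caspase-3/7 activity is detected by Caspase-Glo luminescence.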
# [2] = qHTS Screen of the MIPE 4.0 Collection Against Ewings Sarcoma (RDES) (AID 1259252); note: nearly all actives have a fitted effect of over 35% in size; note: potency is the fitted concentration of half-maximal effect
# Summary of the method: (§1)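 Viability screen: 48 h incubation at 37C, 95% humidity, 5% CO2 with serially titrated compound, followed by CellTiter-Glo readout.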
# [3] = qHTS Screen of the MIPE 4.0 Collection Against Ewings Sarcoma (TC71) (AID 1259253); note: nearly all actives have a fitted effect of over 40% in size; note: potency is the fitted concentration of half-maximal effect
# Summary of the method: as §1
# [4] = qHTS Screen of the MIPE 4.0 Collection Against Ewings Sarcoma (EW8) (AID 1259255); note: nearly all actives have a fitted effect of over 35% in size; note: potency is the fitted concentration of half-maximal effect
# Summary of the method: as §1
# [5] = qHTS Screen of the MIPE 4.0 Collection Against Ewings Sarcoma (TC32) (AID 1259256); note: nearly all actives have a fitted effect of over 45% in size; note: potency is the fitted concentration of half-maximal effect
# Summary of the method: as §1
# [6] = Identifying Small Molecule Inhibitors of Pancreatic Cancer Stem Cells (SN12C, Adherent) (AID 1259358);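 note: cell survival measured after 48 h of compound exposure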; note: potency is the fitted concentration of half-maximal effect
# Summary of the method: (§2)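 Monolayer and spheroid cultures are compared. Spheroids form over 14 days in stem cell medium on hydrogel-coated low-attachment plates, then are exposed to compound for 48 h before CellTiter-Glo luminescence.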
# [7] = Identifying Small Molecule Inhibitors of Pancreatic Cancer Stem Cells (SN12C, Spheroid) (AID 1259360); details: Potency: SN12C spheroid viability; note: potency is the fitted concentration of half-maximal effect
# Summary of the method: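 Endpoint: ATP-based luminescence, 48 h drug exposure. Bortezomib at 9.2 uM final as full-kill control; DMSO vehicle as negative control; activity normalized between vehicle and cell-free wells.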
# [8] = P-glycoprotein substrates identified in KB-8-5-11 adenocarcinoma cell line, qHTS therapeutic library screen (AID 1346987); note: nearly all actives have a fitted effect of over 65% in size; note: potency is the fitted concentration of half-maximal effect
# Summary of the method: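 Human cervical adenocarcinoma KB-8-5-11 cells, selected in colchicine to over-express P-gp and assayed without it, were exposed for 72 h to titrated compounds. An ATP-based luminescent viability signal gave AC50.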
# [9] = Identifying Small Molecule Inhibitors of Pancreatic Cancer Stem Cells (A278, Adherent) (AID 1259361);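 note: viability read after 48 h compound exposure; nearly all actives have a fitted effect of over 35% in size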
# Summary of the method: as §2
# [10] = NS1 protein of Zika virus - qHTS assay to identify small molecule inhibitors in human HEK 293 cells (AID 1347053); note: nearly all actives have a fitted effect of over 55% in size; note: potency is the fitted concentration of half-maximal effect
# Summary of the method: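 In this cell-based screen, HEK 293 cultures received compound for one hour before Zika MR766 at MOI = 0.5. NS1 was quantified 24 hours later by TR-FRET, normalized to virus-free wells and infected wells.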
# [11] = Identifying Small Molecule Inhibitors of Pancreatic Cancer Stem Cells (Panc1, Adherent) (AID 1259362); details: Potency: viability; note: potency is the fitted concentration of half-maximal effect
# Summary of the method: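 Viability is scored by CellTiter-Glo luminescence 48 h after dosing, expressed as percent activity against vehicle and no-cell references. Spheroid formats rely on cells cultured 14 days in stem cell media beforehand.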
# [12] = P-glycoprotein substrates identified in KB-3-1 adenocarcinoma cell line, qHTS therapeutic library screen (AID 1346986);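 note: potency is the fitted concentration of half-maximal effect; potency is for cytotoxicity meaning loss of cell viability; nearly all actives have a fitted effect of over 60% in size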
# Summary of the method: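 Viability by CellTiter-Glo after 72 h compound exposure at 37 degree C, 5% CO2. Cytotoxic call: curve class -1.1 to -2.4, maximum response >50%, AC50 < 10 uM, compared across KB-3-1 and P-gp-overexpressing KB-8-5-11.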
# [13] = Identifying Small Molecule Inhibitors of Pancreatic Cancer Stem Cells (Panc1, Spheroid) (AID 1259359);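 note: potency is the fitted concentration of half-maximal effect; compound exposure lasted 48 h before reading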
# Summary of the method: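 Luminescent ATP readout (CellTiter-Glo) quantifies surviving cells after a 48 h drug incubation. Normalization uses DMSO wells as no inhibition and media-only wells as full inhibition; bortezomib served as positive control.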
Compound,Potency [1],Potency [2],Potency [3],Potency [4],Potency [5],Potency [6],Potency [7],Potency [8],IC50 (viability decrease) [9],Potency [10],Potency [11],Potency [12],Potency [13]
C[C@@H](Oc1cc(-c2cnn(C3CCNCC3)c2)cnc1N)c1c(Cl)ccc(F)c1Cl,inactive,16.6 µM (active),14.8 µM (active),10.5 µM (active),4.18 µM (active),18.7 µM (active),20.9 µM (active),13.2 µM (active) and 16.4 µM (active) and 11.6 µM (active),,,,,
Cc1ccc(S(=O)(=O)Nc2cc(Cl)ccc2C(=O)Nc2nc(-c3ccccc3)cs2)cc1,inactive,10.5 µM (active),13.2 µM (active),16.6 µM (active),14.8 µM (active),2.64 µM (active),,,3.72 µM (active),,,,
CCCCCN(CCC12CC3CC(CC(C3)C1)C2)C(=O)NCCCc1ccncc1,inactive,16.6 µM (active),18.7 µM (active),18.7 µM (active),14.8 µM (active),inactive,inactive,16.4 µM (active),,inactive,,,
Cn1c2cc(S(C)=O)sc2c2cnn(Cc3cccc(N)c3)c(=O)c21 (stereo not drawn),inactive,inactive,inactive,inactive,inactive,inactive,inactive,inactive,,,,,
NC(=O)c1c(OCc2c(F)cc(Br)cc2F)nsc1NC(=O)NCCCCN1CCCC1,inactive,16.6 µM (active),18.7 µM (active),9.35 µM (active),14.8 µM (active),5.26 µM (active),,18.4 µM (active),,,,,
CC(C)=CCCC(C)=CCCC(C)=CCSc1ccccc1C(=O)O,inactive,2.35 µM (active),2.35 µM (active),2.64 µM (active),1.87 µM (active),inactive,inactive,1.32 µM (active),,,,,
C[C@@H]1CN(CC(=O)Nc2ccc3c(c2)Cc2cccc(-c4cc(=O)cc(N5CCOCC5)o4)c2S3)C[C@H](C)O1,inactive,23.5 µM (active),20.9 µM (active),23.5 µM (active),18.7 µM (active),inactive,,inactive,,18.7 µM (active),,,
Nc1ccc(C(=O)c2cc3c(ccc4ccccc43)[nH]2)cc1,inactive,2.64 µM (active),3.32 µM (active),1.87 µM (active),1.87 µM (active),inactive,inactive,1.18 µM (active),,18.7 µM (active),2.96 µM (active),,
C[C@]1(CO)CN(c2cc(C(=O)Nc3ccc4c(c3)-c3c(c(C(N)=O)nn3-c3ccc(F)cc3)CC4)c(Cl)cn2)C[C@@]1(C)CO,inactive,14.8 µM (active),13.2 µM (active),16.6 µM (active),13.2 µM (active),16.6 µM (active),inactive,inactive,,4.69 µM (active),,5.8 µM (active),
COc1cc(=C2C=c3ccccc3=N2)[nH]c1=Cc1[nH]c(C)cc1C,inactive,1.87 µM (active),0.469 µM (active),2.35 µM (active),1.18 µM (active),,,2.96 µM (active),,,,,1.48 µM (active)
Cn1cncc1[C@@](N)(c1ccc(Cl)cc1)c1ccc2c(c1)c(-c1cccc(Cl)c1)cc(=O)n2C,inactive,7.43 µM (active),4.69 µM (active),5.26 µM (active),5.9 µM (active),,,3.72 µM (active),23.5 µM (active),,,,
Nc1cc(C(F)(F)F)c(-c2cc(N3CCOCC3)nc(N3CCOCC3)n2)cn1,inactive,0.372 µM (active),1.05 µM (active),0.59 µM (active),0.264 µM (active),,,469 nM (active) and 1.16 µM (active),,,1.87 µM (active),,0.833 µM (active)
C[C@@H](Oc1cc(-n2cnc3ccc(CN4CCN(C)CC4)cc32)sc1C(N)=O)c1ccccc1C(F)(F)F,inactive,0.0935 µM (active),0.0743 µM (active),0.0743 µM (active),0.0743 µM (active),,,0.118 µM (active),0.0187 µM (active),0.059 µM (active),,,
CC1(C)CCC(c2ccc(Cl)cc2)=C(CN2CCN(c3ccc(C(=O)NS(=O)(=O)c4ccc(N[C@H](CCN5CCOCC5)CSc5ccccc5)c(S(=O)(=O)C(F)(F)F)c4)cc3)CC2)C1,inactive,26.4 µM (active),18.7 µM (active),29.6 µM (active),5.26 µM (active),,16.6 µM (active),inactive,,inactive,,,
Nc1nccc(Oc2ccc(NC(=O)c3c[nH]cc(-c4ccc(F)cc4)c3=O)cc2F)c1Cl,inactive,1.66 µM (active),2.96 µM (active),0.743 µM (active),2.64 µM (active),,,23.5 µM (active) and 16.4 µM (active),23.5 µM (active),inactive,,,
c1nc2nc(Nc3ccc(N4CCOCC4)cc3)nc(NC3CCCCC3)c2[nH]1,inactive,14.8 µM (active),2.64 µM (active),2.35 µM (active),1.87 µM (active),,,5.26 µM (active) and 632 nM (active) and 1.16 µM (active),,,,1.3 µM (active),
CN1CCN(c2cc(C(=O)Nc3ccc4c(c3)-c3c(c(C(N)=O)nn3-c3ccc(F)cc3)CC4)c(Cl)cn2)CC1,inactive,2.64 µM (active),4.18 µM (active),20.9 µM (active),13.2 µM (active),,,23.5 µM (active),23.5 µM (active),26.4 µM (active),,29.1 µM (active),23.5 µM (active)
